Records with an inconclusive call do not appear. Activity calls are given as the source filed them. Unless noted, calls follow the shape of the dose curve; as a rule, active = well fitted curve in the direction sought with a large enough effect; inconclusive = small, poorly fitted or top-dose-only effect, or another doubt; inactive = no such curve, though single readings can be large; an effect the other way counts as inactive or inconclusive.

Test [1] has as its target Cytochrome P450 2D6 (Homo sapiens) (UniProt P10635). Nature of the test: Cytochrome P450 family 2 subfamily D member 6 (CYP2D6) small molecule antagonists: luciferase biochemical (cell-free) qHTS assay (AID 1645840; active = well fitted curve in the direction sought with a large enough effect in the repeat runs; an effect the other way counts as inactive or inconclusive; also: nearly all actives have a fitted effect of over 55% in size). Conditions: P450-Glo CYP2D6 enzyme, luciferin luminescence, 1 h; series mostly up to 57.4 µM. The method in brief:
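P450-Glo CYP2D6 system: proluciferin substrate converted by enzyme to luciferin, read by luminescence proportional to activity. Enzyme-substrate mix with compound 10 min at room temperature, then NADPH regeneration 1 h before detection reagent.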

For test [2], the target named is Cytochrome P450 2C9 (Homo sapiens) (UniProt P11712). Put plainly: Cytochrome P450 family 2 subfamily C member 9 (CYP2C9) small molecule antagonists: luciferase biochemical (cell-free) qHTS assay (AID 1645842; active = well fitted curve in the direction sought with a large enough effect in the repeat runs; an effect the other way counts as inactive or inconclusive; also: nearly all actives have a fitted effect of over 55% in size). Particulars: P450-Glo CYP2C9 enzyme assay, luciferin luminescence; series mostly up to 57.4 µM. The method in brief:
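P450-Glo CYP2C9 system: proluciferin substrate with enzyme in mix containing 0.4% BSA, 10 min at room temperature, then NADPH regeneration solution added and incubated 1 h at 37C. Detection reagent stopped reaction; luminescence read after 20 min as RLU.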
(In qHTS, concentration-response curves come from the screen itself.)

A short description of test [3]: Primary qHTS for inhibitors of nuclear receptor binding SET domain protein 2 (NSD2) in an isogenic RCH-ACV NSD2 p.E1099K mutant (9B) (AID 1645876). Also: nearly all actives have a fitted effect of over 70% in size. Conditions: RCH-ACV NSD2 E1099K (9B) viability, CellTiter-Glo, 72 h; series mostly up to 44.9 µM.
Test [4] is described as follows: Primary qHTS for inhibitors of nuclear receptor binding SET domain protein 2 (NSD2) in an RCH-ACV wild type WT cells (2C) (AID 1645877). Also: nearly all actives have a fitted effect of over 70% in size. Particulars: RCH-ACV (leukaemia line) NSD2 WT (2C) viability, CellTiter-Glo, 72 h; series mostly up to 44.9 µM.
Potency is read from the fitted curve at half-maximal effect.

Cytochrome P450 2C9 (Homo sapiens), sequence (P11712 whole entry, looked up): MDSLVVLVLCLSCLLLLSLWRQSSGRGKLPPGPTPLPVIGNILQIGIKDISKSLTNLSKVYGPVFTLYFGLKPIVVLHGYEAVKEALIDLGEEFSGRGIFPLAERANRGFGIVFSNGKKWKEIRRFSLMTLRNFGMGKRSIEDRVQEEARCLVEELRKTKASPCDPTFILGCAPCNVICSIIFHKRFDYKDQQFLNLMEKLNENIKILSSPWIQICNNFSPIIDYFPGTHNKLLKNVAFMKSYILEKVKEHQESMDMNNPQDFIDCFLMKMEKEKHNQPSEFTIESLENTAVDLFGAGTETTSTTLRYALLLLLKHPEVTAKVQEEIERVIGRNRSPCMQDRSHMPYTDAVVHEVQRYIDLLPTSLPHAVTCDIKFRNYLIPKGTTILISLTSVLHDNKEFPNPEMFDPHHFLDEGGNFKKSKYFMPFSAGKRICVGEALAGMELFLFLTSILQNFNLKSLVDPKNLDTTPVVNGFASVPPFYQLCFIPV
Cytochrome P450 2D6 (Homo sapiens), sequence (P10635 whole entry, looked up): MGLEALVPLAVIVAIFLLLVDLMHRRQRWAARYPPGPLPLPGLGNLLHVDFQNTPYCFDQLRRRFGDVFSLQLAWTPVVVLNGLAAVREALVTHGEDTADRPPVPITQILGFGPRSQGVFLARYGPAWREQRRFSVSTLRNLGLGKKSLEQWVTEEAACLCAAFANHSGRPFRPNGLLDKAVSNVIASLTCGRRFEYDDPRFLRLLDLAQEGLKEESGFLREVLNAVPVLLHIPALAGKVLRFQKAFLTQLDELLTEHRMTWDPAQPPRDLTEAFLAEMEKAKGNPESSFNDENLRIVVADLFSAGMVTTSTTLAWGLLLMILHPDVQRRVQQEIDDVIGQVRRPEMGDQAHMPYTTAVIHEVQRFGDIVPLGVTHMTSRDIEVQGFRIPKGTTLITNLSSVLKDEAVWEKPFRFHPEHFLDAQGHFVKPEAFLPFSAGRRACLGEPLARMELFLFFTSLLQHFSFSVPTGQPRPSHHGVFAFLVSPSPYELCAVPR

On to `O=C(NCc1cccs1)c1cc2nc(-c3ccco3)cc(C(F)(F)Cl)n2n1`, for which the results for the Potency in test [1] and in test [2] were 7.56 µM (active) and 0.301 µM (active), respectively. Further, the Potency result in test [3] and in test [4] was “inactive” each time.

As to `COC(=O)c1ccc2c(c1)[nH]c1ncnc(NCCCN3CCCCC3)c12`, the Potency entry in test [1] and in test [2] was “inactive” each time. Moreover, the Potency in test [3] and in test [4] was 16.3 µM (active) each time.

As for `Clc1ccc(Nc2nc3ccccc3c3nc(C4CCCCC4)[nH]c23)cc1Cl`, in test [1], the Potency result is “inactive”. Besides, the Potency is 6.01 µM (active) in test [2], 16.3 µM (active) in test [3] and 16.3 µM (active) in test [4].

For the molecule `Cc1cc(N2CCN(C(=O)Oc3ccc(-c4ccccc4)cn3)CC2)c2ccccc2n1`, the Potency in test [1] was 15.1 µM (active); in test [2], 26.8 µM (active); in test [3], 12.9 µM (active); in test [4], 12.9 µM (active).

In the case of `CCN1C(C)(C)CC(Oc2ccc(C(=O)Nc3ccc(NC(=O)Nc4cc(C(C)(C)C)on4)cc3)nc2)CC1(C)C`, the Potency in test [1] was 19 µM (active); in test [3], 4.11 µM (active); in test [4], 6.51 µM (active). For the same molecule, the Potency entry in test [2] is “inactive”.

Consider `CCCC(CCC)C(=O)Nc1ccn([C@@H]2O[C@H](CO)[C@@H](O)C2(F)F)c(=O)n1`, for which the Potency result in test [1] was “inactive”. The Potency in test [2] was 8.49 µM (active); in test [3], 1.48 µM (active); in test [4], 0.934 µM (active).

Regarding `COc1ccc(C(=O)Nc2c(Cl)cncc2Cl)cc1OC1CCCC1`, the Potency entry in test [1], in test [3] and in test [4] was “inactive” in each case. The Potency in test [2] is 6.74 µM (active).

Consider `O=C(NS(=O)(=O)c1ccc(Br)s1)c1ccc(Cl)cc1Cl`, for which the Potency entry in test [1] was “inactive”. Besides, the Potency in test [2] is 2.68 µM (active); in test [3] it was 10.3 µM (active); in test [4], 9.16 µM (active).

For the molecule `CCOC(=O)N1CCC(N2CCC[C@@H](NC(=O)c3ccccc3C)C2)CC1`, the Potency in test [1] was 16.9 µM (active). For the same molecule, the Potency result in test [2], in test [3] and in test [4] was “inactive” throughout.

As to `COc1cc(CN(CCN)C(=O)c2cccs2)ccc1OCc1ccccc1`, the Potency in test [1] was 0.849 µM (active); in test [2], 10.7 µM (active); in test [3], 18.3 µM (active); in test [4], 20.5 µM (active).

In the case of `O=C(Nc1ccc(Cl)cc1)C1CCCN(C(=O)c2cccc(-c3ccco3)c2)C1` (stereo not given), the Potency is 13.5 µM (active) in test [1], 15.1 µM (active) in test [2], 14.5 µM (active) in test [3] and 23 µM (active) in test [4].

On to `CC(=O)c1ccc2c(c1)[C@H](NC(=O)c1ccc(F)c(Cl)c1)[C@H](O)C(C)(C)O2`, for which the Potency in test [1] is 0.674 µM (active); in test [2], 2.68 µM (active). Further, the Potency result in test [3] and in test [4] was “inactive” each time.

Regarding `CC(C)(C[C@@](O)(Cc1cc2ccncc2[nH]1)C(F)(F)F)c1cc(F)ccc1O`, the Potency in test [1] is 0.134 µM (active); in test [2], 0.301 µM (active); in test [3] it was 10.3 µM (active); in test [4] it was 0.163 µM (active).

Take `C[C@H]1[C@H](/C=C/c2ccc(-c3ccccc3C#N)cn2)[C@@H]2[C@@H](C)OC(=O)[C@@H]2C[C@@H]1C`: the Potency entry in test [1] and in test [2] was “inactive” each time. Further, the Potency is 14.5 µM (active) in test [3] and 10.3 µM (active) in test [4].

For the molecule `COc1ccc(-c2ccc3c(N4CCOCC4C)nc(N4CCOCC4C)nc3n2)cc1CO` (stereo not given), in test [1], the Potency result was “inactive”. The Potency in test [2] is 4.77 µM (active); in test [3] it was 0.0325 µM (active); in test [4], 0.0515 µM (active).

Take `O=C(NCCCNc1nc(Nc2cccc(CN3CCOCC3)c2)ncc1C1CC1)C1CCC1`: the Potency was 6.01 µM (active) in test [1], 8.49 µM (active) in test [2], 2.63 µM (active) in test [3] and 1.18 µM (active) in test [4].

On to `Oc1ccc(-c2cnc3ccc(NCc4ccco4)nn23)cc1`, for which the Potency in test [1] was 1.69 µM (active); in test [2] it was 0.756 µM (active); in test [3], 1.83 µM (active); in test [4], 1.83 µM (active).

For `CN1CCC(NC(=O)c2cc(-c3c(O)cc(O)cc3Oc3ccc([N+](=O)[O-])cc3)on2)CC1`, in test [1], the Potency result was “inactive”. Besides, the figures for the Potency in test [2], in test [3] and in test [4] were 12 µM (active), 0.23 µM (active) and 0.23 µM (active), respectively.

For `CC(C)OC(=O)N1CCC(Oc2ncnc3c2cnn3-c2ccc(S(C)(=O)=O)cc2F)CC1`, the Potency result in test [1], in test [3] and in test [4] was “inactive” throughout. For the same molecule, the Potency in test [2] is 3.79 µM (active).

For the molecule `O=C(NNc1nc2cc(F)ccc2n2cccc12)c1cnccn1`, the Potency result in test [1] and in test [2] was “inactive” throughout. Moreover, the Potency in test [3] was 0.817 µM (active); in test [4], 0.916 µM (active).

Consider `Cc1ccccc1CN1CCn2c1nc1c(c2=O)CN(Cc2ccccc2)CC1`, for which the Potency is 13.5 µM (active) in test [1] and 8.49 µM (active) in test [2]. The Potency entry in test [3] and in test [4] was “inactive” throughout.

For `CCCCC1CCC(c2nc(-c3ccncc3)no2)CC1` (stereo not given), the figures for the Potency in test [1] and in test [2] were 0.536 µM (active) and 5.35 µM (active), respectively. For the same molecule, the Potency result in test [3] and in test [4] was “inactive” throughout.

For `Cc1cc(NC(=O)c2cccc(NC(=O)/C=C/CN(C)C)c2)ccc1Nc1nccc(-c2cccnc2)n1`, the Potency in test [1] is 10.7 µM (active); in test [2], 16.9 µM (active); in test [3] it was 4.61 µM (active); in test [4], 4.59 µM (active).

Turning to `Cc1nc(C#Cc2ccnc(Cl)c2)c(C)n1-c1ccc(F)cc1`, the Potency was 19 µM (active) in test [1], 11.5 µM (active) in test [3] and 11.5 µM (active) in test [4]. In addition, the Potency entry in test [2] was “inactive”.

In the case of `N#Cc1cc(CN2CCC(Nc3ncnc4sc(Cl)cc34)CC2)ccc1F`, the Potency in test [1] is 1.51 µM (active); in test [3], 14.5 µM (active); in test [4], 20.5 µM (active). For the same molecule, in test [2], the Potency entry is “inactive”.

Values taken from PubChem BioAssay (NCATS).
